The values below come from PubChem BioAssay AID720540 (National Center for Advancing Translational Sciences (NCATS), 2013).

Out of some 1,300 compounds screened, about 460 (35%) were called active. Another 39% or so got no clear call; they are omitted. The call rests on the fitted dose curve; in most records, active means well fitted inhibition curve with a large enough effect; inconclusive means small, poorly fitted or top-dose-only effect; inactive means flat fitted curve, though single readings scatter. The list shows a part of the results.
Potency means the concentration at half of the fitted maximal effect.

Sequence of Protein phosphatase EYA2 (Homo sapiens) (O00167 whole entry, looked up): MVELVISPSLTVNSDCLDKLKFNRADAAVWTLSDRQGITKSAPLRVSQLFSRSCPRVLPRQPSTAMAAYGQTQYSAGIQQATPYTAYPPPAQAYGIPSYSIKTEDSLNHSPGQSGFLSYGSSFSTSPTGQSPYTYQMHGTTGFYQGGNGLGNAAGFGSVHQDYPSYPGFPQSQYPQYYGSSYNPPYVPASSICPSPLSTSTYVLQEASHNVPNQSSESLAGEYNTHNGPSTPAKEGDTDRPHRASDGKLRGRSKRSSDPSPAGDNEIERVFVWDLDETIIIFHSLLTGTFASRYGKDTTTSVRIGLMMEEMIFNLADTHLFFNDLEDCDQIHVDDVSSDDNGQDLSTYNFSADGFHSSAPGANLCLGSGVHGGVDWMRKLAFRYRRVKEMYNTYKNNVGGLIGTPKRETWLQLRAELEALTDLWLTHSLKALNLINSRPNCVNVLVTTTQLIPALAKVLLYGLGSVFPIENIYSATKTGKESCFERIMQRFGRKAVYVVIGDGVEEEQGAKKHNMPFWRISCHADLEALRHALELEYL

The target in the test is Protein phosphatase EYA2 (Homo sapiens) (UniProt O00167). Briefly: qHTS for Inhibitors of the Phosphatase Activity of Eya2: Confirmatory Assay for Cherry-picked Compounds. Further: nearly all actives have a fitted effect of over 65% in size.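 On activity change, negative = inhibition: 0% = DMSO wells and -100% = EGTA control giving full inhibition.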 Conditions: purified EYA2 phosphatase activity, qHTS confirmation; series mostly up to 46.1 µM; activity change, negative = inhibition: at the top concentration. A digest of the protocol:
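Eya2 (0.2 uM working solution) preincubated 10 min at room temperature with compound in pH 7.5 HEPES buffer with MgCl2, BSA, DTT. OMFP added (50 uM working solution), 10 min more; fluorescence 485/525 nm, normalized to EGTA and DMSO.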
(qHTS replaces the single test concentration by a dilution series.)
As to `COc1ccc(S(=O)(=O)N2CCC3CC2c2cc(N4CCOCC4)ccc23)cc1` (stereo not drawn), the “activity change, negative = inhibition” value was 17.1% (inactive).

With `COc1ccc(-c2ccc(SCc3cccnc3)nn2)cc1OC`, the Potency was 16.9 µM (active). As for `CN1/C(=C\C(=S)NC(=O)c2ccccc2Cl)C(C)(C)c2ccccc21`, the Potency is 16.9 µM (active). Take `COc1ccc(C(=O)OCC(=O)Nc2ccc(N3CCOCC3)cc2)cc1`: the “activity change, negative = inhibition” value is -5.25% (inactive). Turning to `CN(C)CCNc1ccc2ncn3c4ccc(O)cc4c(=O)c1c23`, the Potency is 3.38 µM (active). In the case of `CCN(Cc1cccc(S(=O)(=O)O)c1)c1ccc(C(=C2C=CC(=[N+](CC)Cc3cccc(S(=O)(=O)O)c3)C=C2)c2ccc(O)cc2S(=O)(=O)O)cc1`, the Potency is 6.01 µM (active). Take `Cc1cc(/C=C2\C=Cc3ccccc32)ccc1N(C)C`: the Potency was 7.57 µM (active).

As for `OC(c1ccc(Cl)cc1)c1nccc2ccccc12` (stereo not drawn), the “activity change, negative = inhibition” value was -9.24% (inactive). `C/C=C/c1ccc(OCCSc2nc(C)cc(=O)[nH]2)c(OC)c1`: the Potency is 13.5 µM (active).

`COC(=O)C(Sc1ccc(Cl)cc1)C1SC(=S)N(Cc2ccccc2)C1=O` (stereo not drawn): the “activity change, negative = inhibition” value was -27.9% (inactive).

For `CC(=O)Nc1cc(=O)c2cccnc2[nH]1`, the Potency was 15.1 µM (active).

With `Cc1cc(C(=O)COC(=O)c2ccc(O)cc2)c(C)n1CCc1ccc(F)cc1`, the “activity change, negative = inhibition” value was -22.6% (inactive). In the case of `Oc1[nH]c2ccccc2c1N=Nc1nc2ccccc2s1`, the “activity change, negative = inhibition” value was -30% (inactive). Regarding `CC1Cc2ccccc2N1NC(=O)c1ccc(Cl)c(S(N)(=O)=O)c1` (stereo not drawn), the “activity change, negative = inhibition” value was -5.79% (inactive). Turning to `COc1ccc(CN(CCN(C)C)c2ccccn2)cc1`, the “activity change, negative = inhibition” value was -3.21% (inactive).

With `CN(C)c1ccc(C=C2C=Cc3ccccc32)cc1`, the Potency is 3.79 µM (active). Still for that read-out and setting: the same measure for `Cc1ccc(C)c2c(/C=C/c3ccc(N(C)C)cc3)ccnc12`: 5.36 µM (active); for `CN(C)CCNc1ccc2nnn3c4ccc(O)cc4c(=O)c1c23`: 1.69 µM (active). Regarding `Nn1c(SCC(=O)Nc2ccc3c(c2)OCCO3)nnc1-c1ccccn1`, the Potency is 21.3 µM (active). As to `Cc1ccc(CNC(=O)C2CCN(S(=O)(=O)c3ccc4nc5c(c(C(=O)O)c4c3)CC(C)CC5)CC2)cc1` (stereo not drawn), the Potency was 8.49 µM (active). For `CN(C)c1ccc(/C=C2\C=Cc3ccccc32)cc1`, the Potency was 6.01 µM (active). Take `N#Cc1ccc(CSc2nnc(-c3c[nH]c4ccccc34)n2-c2ccccc2)cc1`: the “activity change, negative = inhibition” value is -25.4% (inactive).

Regarding `O=C(COC(=O)c1cc(-c2cccnc2)nc2ccccc12)Nc1ccc(F)cc1F`, the “activity change, negative = inhibition” value is -21.4% (inactive). Regarding `N#Cc1ccc(C(=O)N2CCC3CC2c2cc(-c4ccccc4)ccc23)cc1` (stereo not drawn), the “activity change, negative = inhibition” value is -24.4% (inactive). Take `CCCC(=O)NC(c1ccc(OC)c(OC)c1)c1cc(Cl)c2cccnc2c1O` (stereo not drawn): the Potency was 2.69 µM (active).

Regarding `Cc1cc(C)nc(-n2nc(C)cc2NC(=O)c2cc3ccccc3oc2=O)n1`, the Potency was 5.36 µM (active). Consider `O=C(Oc1ccc(C(=S)N2CCOCC2)cc1)c1cccc([N+](=O)[O-])c1`, for which the Potency was 7.57 µM (active). Take `O=C(Nc1ccccc1Cl)N1CCN(c2ccc3nnc(-c4ccccc4)n3n2)CC1`: the Potency is 6.75 µM (active). Consider `O=C(C1=C[C@H](c2ccccc2)C[C@H](OCc2ccc(CO)cc2)O1)N1CCN(Cc2ccccc2)CC1`, for which the “activity change, negative = inhibition” value was -21.5% (inactive). Regarding `CCOc1ccc(/C=C2\SC(=S)N(CCC(=O)Nc3ccc(C(=O)O)cc3)C2=O)cc1`, the Potency was 19 µM (active). Still for that read-out and setting: the same measure for `CCc1ccc(N=C2NC(=O)/C(=C/c3cc(OC)c(O)c(OC)c3)S2)cc1`: 19 µM (active); for `Cc1ccc(C(=O)N/C(=C\c2ccco2)C(=O)NCCCn2ccnc2)cc1`: 4.26 µM (active). For the compound `CN(C)c1ccc(/C=C2\C(Cl)=Cc3ccccc32)cc1`, the Potency was 5.36 µM (active). Take `COC(=O)c1ccccc1NC(=S)NC(=O)c1ccc(C)cc1`: the Potency was 13.5 µM (active).

Turning to `Cc1ccc(Nc2nc(N)nc(CSc3nnc(C)s3)n2)cc1`, the “activity change, negative = inhibition” value is -27.8% (inactive).

As for `Cn1nc(C(=O)Nc2nc3ccccc3[nH]2)c2ccccc2c1=O`, the Potency was 16.9 µM (active).

Consider `CC1=C/C(=C\c2ccc(N(C)C)cc2)c2ccccc21`, for which the Potency is 7.57 µM (active). In the case of `Clc1cccc(-c2ccc(CNCc3ccccn3)o2)c1`, the Potency was 19 µM (active). For `O=C1C(NS(=O)(=O)c2ccc(Br)cc2)=C(N2CCCCC2)C(=O)c2ccccc21`, the Potency was 8.49 µM (active). `Cc1cc(Nc2ccccc2C(=O)O)n(-c2cccc(Cl)c2)n1`: the Potency is 6.75 µM (active). `COc1ccc(CNC(=O)C2CCN(S(=O)(=O)c3ccc4nc5c(c(C(=O)O)c4c3)CCCC5)CC2)cc1`: the Potency is 15.1 µM (active). With `CC(=O)Nc1ccc(NC(=O)COc2ncnc3ccccc23)cc1`, the “activity change, negative = inhibition” value was -5.31% (inactive). `O=C(Nc1cc(S(=O)(=O)N2CCOCC2)ccc1Cl)c1cc(=O)c2ccccc2o1`: the “activity change, negative = inhibition” value is -22.8% (inactive). On to `O=C(O)CC(C(=O)O)N1C(=O)/C(=C/C=C/c2ccco2)SC1=S` (stereo not drawn), for which the Potency is 3.79 µM (active). As for `Cc1ccc(NC(=S)N2CCc3[nH]c4ccccc4c3C2)cc1`, the “activity change, negative = inhibition” value is -30% (inactive). For `CN(C)S(=O)(=O)c1cccc(NC(=O)COc2ccccc2C(=O)Nc2ccccc2)c1`, the Potency is 13.5 µM (active). Consider `CCn1ccnc1CNCc1cn(-c2cc(C)ccc2C)nc1-c1ccccc1`, for which the Potency is 15.1 µM (active).

Regarding `O=C(NCc1ccccc1)c1ccc2nc(-c3ccco3)c(-c3ccco3)nc2c1`, the Potency is 8.49 µM (active). On to `O=C(O)c1ccc2c(c1)C(=O)N(c1cccc(-c3nc4ccccc4s3)c1)C2=O`, for which the “activity change, negative = inhibition” value was -13.9% (inactive). For the compound `COc1ccc(N2CCN(C(c3ccco3)c3sc4nc(C)nn4c3O)CC2)cc1` (stereo not drawn), the “activity change, negative = inhibition” value is -27.1% (inactive). On to `O=C(Oc1ccc(C(=S)N2CCCCC2)cc1)c1ccccc1F`, for which the Potency is 13.5 µM (active).

Consider `CC(C)CCNC(=O)c1onc(CSc2ccncc2)c1C(=O)NCCC(C)C`, for which the “activity change, negative = inhibition” value is -9.87% (inactive).

Take `O=C(CCCl)Nc1cccc2cccnc12`: the Potency was 15.1 µM (active). Turning to `Cc1ccc(C(=O)Oc2ccc3ccc(=O)oc3c2)cc1`, the Potency was 1.9 µM (active). For the compound `CCC(=O)NC(c1ccc(OC)c(OC)c1)c1cc(Cl)c2cccnc2c1O` (stereo not drawn), the Potency is 1.69 µM (active). Take `CCCc1cc(=O)[nH]c(SCC(=O)Nc2ccc(C)cc2)n1`: the “activity change, negative = inhibition” value is -8.55% (inactive). With `COc1ccc(N(CC(=O)Nc2cccc(C(C)=O)c2)S(=O)(=O)c2ccc(NC(C)=O)cc2)cc1`, the “activity change, negative = inhibition” value is -23.4% (inactive).

Consider `CCc1ccc(NC(=O)COC(=O)c2ccccc2OCC(=O)N(C)C)cc1`, for which the “activity change, negative = inhibition” value is -4.47% (inactive). On to `CC1Cc2ccccc2N1C(=O)C1CCCN1S(=O)(=O)c1ccc(Cl)cc1` (stereo not drawn), for which the “activity change, negative = inhibition” value is 1.17% (inactive). The same measure, in the same setting: the result for `CCOc1ccc(NC(=O)c2sccc2-n2cccc2)cc1` reads -22.2% (inactive).

With `Cc1nc(-n2[nH]c3c(c2=O)CCCC3)[nH]c(=O)c1Cc1ccccc1`, the Potency was 19 µM (active). For `CCOC(=O)CN1C(=O)/C(=C2\SC(=S)N(NC(=O)c3cccnc3)C2=O)c2ccccc21`, the Potency was 19 µM (active). With `O=C1N=c2ccccc2=C1c1sc(Nc2cccc(O)c2)nc1O`, the “activity change, negative = inhibition” value was -24.2% (inactive).
